Results as given in article PMC4552634, “A New Set of Chemical Starting Points with Plasmodium falciparum Transmission-Blocking Potential for Antimalarial Drug Discovery” (PLoS ONE, 2015).
Among all 13,000 compounds or so, about 3,200 (25%) showed an effect of 50% or more. Some of the results follow.

Test system: P. falciparum stage V gametocytes
Set-up: BacTiter-Glo ATP luminescence viability of purified stage V gametocytes in 384-well plates, per cent inhibition versus DMSO
Conditions: 48 h, 5 µM; inhibitor

SMILES	% Inhibition [%]
Cc1ccc(S(=O)(=O)NC2CCN(c3ccnc4cc(Cl)ccc34)C2)cc1 (centres unmarked) [TCMDC-133652]	11.61
CC(=O)Nc1ccc(C(=O)NC2CCN(c3ccnc4cc(Cl)ccc34)C2)cc1 (centres unmarked) [TCMDC-133650]	-2.707
CCN1CCN(CC(O)CNC(=O)Nc2ccc(Cl)cc2)CC1 (stereo not drawn) [TCMDC-134634]	26.07
O=S(=O)(Nc1ccc(CCN2CCC(N3CCCCC3)CC2)cc1)c1ccccc1C(F)(F)F [TCMDC-134080]	79.99
CN1CCC(NCc2ccc(-c3ccc(S(=O)(=O)NC4CCC4)s3)cc2)CC1 [TCMDC-132232]	57.53
COc1cc2c(cc1OCCN1CCC(N3CCCCC3)CC1)N(C(=O)/C=C/c1ccccc1Cl)CC2 [TCMDC-140770]	68.26
CCCC1N=C(N)N=C(N)N1c1cccc([N+](=O)[O-])c1 (centres unmarked) [TCMDC-131299]	-55.59
COc1ccc2nccc([C@@H](O)CN3CCC(NCc4cc5cccc6c5n(c4=O)CCC6)CC3)c2c1 [TCMDC-140735]	-18.38
CN(C)c1ccc(NC2=NC(C)(C)N=C(N)N2)cc1 [TCMDC-124346]	7.678
Cc1cc(NC(=O)NCCN2CCC(NS(=O)(=O)c3ccccc3Cl)C2)c2ccccc2n1 (centres unmarked) [TCMDC-136142]	-23.32
Cc1[nH]c(CNCCCNc2cc(=O)c3ccccc3[nH]2)c(Br)c1Br [TCMDC-139780]	-12
Nc1ccc(Oc2ccc(Cc3cnc(N)nc3N)cc2)cc1 [TCMDC-137904]	-3.731
CN(C)CCNCc1ccc(-c2ccc3c(Nc4ccc(Oc5ccccc5)cc4)ccnc3c2)o1 [TCMDC-138399]	96.18
O=[N+]([O-])c1ccc2c(-c3ccccc3)c(-c3ccccc3)n(O)c2c1 [TCMDC-137050]	9.077
NC(N)=NC(=O)Nc1ccc(Cl)c([N+](=O)[O-])c1 [TCMDC-137567]	-21.87
Clc1ccccc1/C=C/c1cncnc1Nc1ccc2nc(Cc3ccccc3)[nH]c2c1 [TCMDC-138659]	0.669
N=C(NCC1CC1c1ccccc1)c1cccc(C(=N)NCC2CC2c2ccccc2)n1 (centres unmarked) [TCMDC-137456]	113.7
O=C(Nc1ccc(-c2nc3ccccc3[nH]2)cc1)c1cncc(Br)c1 [TCMDC-123692]	2.548
N#Cc1ccc(-c2ccc(C(=O)NC3CCN(CCN4CCC(c5cn(CCO)c6ccccc56)CC4)CC3)cc2)cc1 [TCMDC-138858]	-15.2
CC1CCCN(S(=O)(=O)c2cc(Br)cc3c2N(C(=O)C2CC2)CC3)C1 (stereo not drawn) [TCMDC-123872]	16.45
CCOc1ccc2nc(N(CCCn3ccnc3)C(=O)C=Cc3cccs3)sc2c1 [TCMDC-124925]	-19.53

SMILES	% Inhibition [%]
CC1CN(CCCn2c3ccccc3c3ccc(C(=O)CCCN(C)C)cc32)CC(C)N1 (centres unmarked) [TCMDC-137742]	88.42
COc1ccccc1Nc1nc(C)cc(NCc2ccc(-c3c(C)noc3C)cc2)n1 [TCMDC-133453]	12.57
COc1cc(OC)c(NC(=O)C2c3ccccc3C(=O)N(CC(C)C)C2c2cccs2)cc1Cl (stereo not drawn) [TCMDC-124760]	55.1
CCC[C@@H]([C@@H](CC(C)C)C(=O)N[C@@H](CCCNc1nccc(C(F)(F)F)n1)C(=O)Nc1nccs1)N(O)C=O [TCMDC-137458]	53.7
O=C(Nc1ccc(Cl)cc1)Nc1cccc(-c2cccc(-c3nc4ccc(F)cc4[nH]3)c2)c1 [TCMDC-133185]	-67.78
N#Cc1ccc(N(CCOc2ccc(Cl)cc2)Cc2ccccc2C(F)(F)F)cc1C(F)(F)F [TCMDC-132794]	-24.46
OCC(CO)(CO)NCc1ccc2c3c(cccc13)-c1ccccc1-2 [TCMDC-137877]	-8.777
O=C(Nc1ccsc1)Nc1cccc(-c2cccc(-c3nc4ccccc4[nH]3)c2)c1 [TCMDC-133212]	-2.113
Cc1cc(-c2cccc(CNCc3ccc(F)cc3)c2)ccc1S(=O)(=O)NCCN1CCCC1 [TCMDC-132278]	105
COc1cc(Br)ccc1N1CCN(CCCCNC(=O)c2ccc(NC(=O)c3ccc(Cl)cc3)cc2)CC1 [TCMDC-138257]	6.971
Nc1c2nc(-c3c(F)cccc3Cl)[nH]c(=O)c2nc(=O)n1-c1ccccc1 [TCMDC-124052]	4.598
CCCc1c(C(=O)NC2CCC(CN3CCC(c4c[nH]c5ccccc45)CC3)CC2)cnn1-c1ccc(Cl)cc1 (centres unmarked) [TCMDC-140261]	29.96
CN(C)CCCOc1cccc(NC(=O)Nc2ccc(-c3ccccc3)cc2)c1 [TCMDC-139539]	-65.39
COc1cc(C=NNc2cc(C)nc3ccccc23)cc(OC)c1OC [TCMDC-123958]	-11.67
CN1CCCN(Cc2ccc(-c3cccc(NC(=O)c4cccc(C#N)c4)c3)cc2)CC1 [TCMDC-132648]	64.68
O=C(Nc1ccc(-c2ccccc2)cc1)Nc1ccc2c(c1)CCNCC2 [TCMDC-133729]	60.87
CC(C)n1c(C2CCN(CC3CCN(C(=O)/C=C/c4ccc(Cl)c(Cl)c4)CC3)CC2)nc2ccccc21 [TCMDC-140212]	-15.48
Cc1cc(NCCC(=O)NCc2cccc(F)c2)nc(NCCc2ccc(F)cc2)n1 [TCMDC-134781]	71.46
Cc1cc(N[C@@H](CC(C)C)C(=O)Nc2ccccc2)nc(NCc2ccccc2C)n1 [TCMDC-134912]	-40.4
Cc1ccoc1C(=O)Nc1cccc(-c2cccc(-c3nc4ccccc4[nH]3)c2)c1 [TCMDC-136834]	-43.19
